The assay concerns the target T1, Aspartate--tRNA(Asp/Asn) ligase (Mycobacterium tuberculosis (strain ATCC 25618 / H37Rv)) (UniProt P9WFW3).
T1 sequence (whole entry): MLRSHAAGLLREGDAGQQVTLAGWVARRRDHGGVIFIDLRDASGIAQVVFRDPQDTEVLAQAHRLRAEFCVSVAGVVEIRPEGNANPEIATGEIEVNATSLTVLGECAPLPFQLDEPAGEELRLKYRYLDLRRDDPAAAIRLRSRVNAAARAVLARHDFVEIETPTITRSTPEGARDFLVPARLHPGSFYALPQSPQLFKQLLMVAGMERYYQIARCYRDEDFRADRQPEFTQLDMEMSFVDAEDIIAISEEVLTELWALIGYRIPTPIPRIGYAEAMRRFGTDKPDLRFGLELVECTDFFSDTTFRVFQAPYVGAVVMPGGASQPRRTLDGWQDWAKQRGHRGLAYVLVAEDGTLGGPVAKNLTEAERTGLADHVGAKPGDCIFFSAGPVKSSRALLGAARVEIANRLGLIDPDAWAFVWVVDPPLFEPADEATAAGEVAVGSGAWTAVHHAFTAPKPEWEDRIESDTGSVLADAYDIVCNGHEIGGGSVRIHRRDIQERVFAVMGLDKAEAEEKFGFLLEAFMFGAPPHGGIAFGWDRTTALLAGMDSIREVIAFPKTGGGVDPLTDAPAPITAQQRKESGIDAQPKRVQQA
Description: Assay for Asp RNA synthetase-1 from Mycobacterium tuberculosis. On the set-up: scale not given: in the data most compounds retested in dose-response had high values. Type of assay: functional. To be noted: 30 µM.
For the molecule `Cc1cnc(N2CCC3(CCN(CC4CC4)C3=O)CC2)nc1`, the Percent Effect was -3.05%.
As for `CCC(C)NC(=O)Nc1ccc(CN2CCOC2=O)cc1` (stereo not given), the Percent Effect was -0.167%.
With `Cc1csc([C@@H]2C[C@@H]3CCN(C(=O)c4ccnnc4)C[C@H]3O2)n1`, the Percent Effect is -2.11%.
In the case of `Cc1ccc(CC(=O)N2CCOC(c3nc(C(C)(C)C)n[nH]3)C2)cn1` (stereo not given), the Percent Effect is -0.39%.
For the molecule `Cc1noc(C)c1CNCC1CCCN1c1cccnn1` (stereo not given), the Percent Effect turned out to be 1.53%.
The value for `Cc1cnc(N2CCn3cc(CNC(=O)CC4CC4)nc3C2)nc1` was 2.93%; that for `O=C(Nc1ccc(N2CCCC2)nc1)N1CCc2sccc2C1` was 0.155%; that for `COc1ncccc1NC(=O)c1cccc(C)n1` was 1.43%.
The value for `Cc1[nH]c(=O)c(C#N)cc1C(=O)N1C[C@@H](CN2CCCC2)C[C@H](CO)C1` was -2.04%; that for `CN(C(=O)c1cc(Cl)c[nH]1)C1CCN(c2ccccn2)CC1` was -6.49%.
Under `Cc1ccc(CC(=O)N2Cc3nccn3CC(CN(C)C)C2)cc1` (stereo not given) stands 1.66%; under `O=C(NCc1ccc(-c2ccn[nH]2)cc1)N1CCC(N2CCCC2)C1` (stereo not given), -3.65%; under `COCC1CC2(CCN(C(=O)c3cc(C)oc3C)CC2)CN1C(C)C` (stereo not given), -2.27%.
Consider `CCc1nc(C(=O)N2CCN(C)CC2C)nn1-c1ccccc1Cl` (stereo not given), for which the Percent Effect came to 11.5%.
As to `c1ccc(CNC2CCc3ncnn3C2)nc1` (stereo not given), the Percent Effect was -0.856%.
Consider `CN1CCCC(Cc2ccnc3ccncc23)CC1` (stereo not given), for which the Percent Effect was -3.5%.
For `CCN1CC(C(=O)NCc2ccccc2-n2cccn2)CC1=O` (stereo not given), the Percent Effect was found to be 7.12%.
With `CNC(=O)Nc1cc(-c2ccc(Br)cc2)nn1CCO`, the Percent Effect is -3.53%.
`Cc1nc(CN2CCN(C(=O)c3cc(C4CC4)on3)CC2)cs1`: the Percent Effect was -5.68%.
As to `OC(COc1ccccc1)CN1CCC(c2ccn[nH]2)CC1` (stereo not given), the Percent Effect is -0.6%.
As for `CCOc1cccc2c1OCC(C(=O)NS(=O)(=O)c1ccc(Cl)cc1)=C2`, the Percent Effect stood at 0.459%.
Under `O=C1CCCCN1c1cccc(CNC2CCCC2)c1` stands -0.259%; under `O=C(NCCCN1CCc2ccccc2C1)c1cccnc1O`, -2.28%.
For `CC(=O)c1cccc(OCCCC(=O)N(C)Cc2cccc(O)c2)c1`, the Percent Effect is -2.31%.
With `O=C(NCc1nn(-c2ccccc2)c2c1CCC2)NC1CC1`, the Percent Effect worked out at 1.63%.
As for `Cc1cc(CN(C)C(=O)c2ccc(C(F)(F)F)nc2)no1`, the Percent Effect was -0.926%.
`CCc1nc(CCNC(=O)C2CCOC2)sc1C` (stereo not given): the Percent Effect was -2.83%.
For `Cc1ccc(C)c(-n2ccc3nc(N4CCCC4)ncc3c2=O)c1`, the Percent Effect is -4.04%.
Under `O=S(=O)(CCCN1CCCC1Cn1cccn1)c1ccccc1` (stereo not given) stands -2.01%; under `Cc1nn(C)cc1CN(C)Cc1cc2c(cc1OC(F)F)OCO2`, 3.57%.
With `Cn1cc(CN2CC3(CCN(C(=O)c4ccoc4)C3)C2)cn1`, the Percent Effect is -2.07%.
Under `COc1cccc2c1OCC(NC(=O)NCc1cccs1)C2` (stereo not given) stands 1.53%.
Regarding `CC(CCc1ccccc1)NC(=O)Nc1cnn(CC(N)=O)c1` (stereo not given), the Percent Effect stood at 2.84%.
Regarding `Cc1nccn1C1CCCN(C(=O)c2ccc3c(c2)NC(=O)CO3)C1` (stereo not given), the Percent Effect is -2.02%.
Turning to `Cn1cccc1C(=O)N1CCc2ncnc(C3CC3)c2CC1`, the Percent Effect was 0.574%.
Consider `CN(CC1CN(Cc2cn3ccsc3n2)CCO1)c1cccnn1` (stereo not given), for which the Percent Effect is -3.78%.
Turning to `Cc1nc(CN2CCCCC2Cn2cncn2)nc2ccccc12` (stereo not given), the Percent Effect worked out at 1.73%.
In the case of `CS(=O)(=O)c1snnc1C1CCN(Cc2ccncc2)CC1`, the Percent Effect was -6.42%.
With `COCCC(=O)N1CC2(CCN(Cc3cccc(Cl)c3)CC2)C1`, the Percent Effect is -1.46%.
Turning to `COC(=O)CCC(=O)N1CCc2[nH]nc(-c3ccc(F)c(F)c3)c2C1`, the Percent Effect was 5.15%.

These data come from ChEMBL document CHEMBL3988442, “University of Dundee, Small-Polar-MMV Screening Library” (2021).
